Screening data as filed in PubChem.
Rows were chosen to be rich in hits. Some 4.7% of all compounds tested hit in one or more screens of this group.
D1 ag = Allosteric Agonists of the Human D1 Dopamine Receptor: qHTS. D(1A) dopamine receptor (Homo sapiens), P21728. HEK293 T-REx D1 cells, calcium flux, agonist mode. activation, % at 2 µM. 1% of 360,000 active
Target sequence (P21728 whole entry, looked up): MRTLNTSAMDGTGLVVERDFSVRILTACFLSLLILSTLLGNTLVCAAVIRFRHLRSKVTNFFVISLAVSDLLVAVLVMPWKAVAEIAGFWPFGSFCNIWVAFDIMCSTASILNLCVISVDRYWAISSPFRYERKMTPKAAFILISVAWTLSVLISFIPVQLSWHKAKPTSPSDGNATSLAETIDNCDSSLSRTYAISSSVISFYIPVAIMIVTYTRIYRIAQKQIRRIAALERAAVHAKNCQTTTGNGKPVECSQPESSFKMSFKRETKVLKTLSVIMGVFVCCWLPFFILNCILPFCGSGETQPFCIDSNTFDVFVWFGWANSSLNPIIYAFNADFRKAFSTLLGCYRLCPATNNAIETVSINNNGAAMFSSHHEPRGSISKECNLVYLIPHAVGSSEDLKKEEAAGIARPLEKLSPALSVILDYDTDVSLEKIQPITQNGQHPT
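Agonism was scored from calcium flux recorded over 180 s (1 read/s) after pintool compound addition, following a 10-cycle baseline. Cells were inducible force-coupled HEK293 TREx D1, plated overnight at 30 C and loaded with no-wash calcium dye.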
TRHR enhancer = qHTS for Small Molecule Agonists and Allosteric Enhancers of Human TRH Receptor: Primary Screen for Enhancers | Thyrotropin-releasing hormone receptor (Homo sapiens), P34981 | TRHR cells, fluo-8 calcium fluorescence, EC20 TRH enhancement | enhancement, % at 2 µM | 0.66% of 360,000 active; in the data active = enhancement above about 30%
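Enhancer read-out: after compound pinning and an initial kinetic agonist-mode read, an EC20 of TRH (10 nM final) was injected and fluo-8 calcium signal (Ex 480/Em 530) followed at 1 s/cycle for 100 cycles in TRHR-expressing cells.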
TRHR ag = qHTS for Small Molecule Agonists and Allosteric Enhancers of Human TRH Receptor: Primary Screen for Agonists. activation, % at 2 µM. Thyrotropin-releasing hormone receptor (Homo sapiens), P34981. AID 493084, 2011. TRHR cells, calcium flux fluo-8, FDSS agonist mode. 0.18% of 360,000 active
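TRHR-expressing cells loaded with fluo-8 calcium dye; 23 nL library compound pin-transferred, kinetic FDSS fluorescence (Ex 480/Em 530) recorded about 180 s for agonist-induced calcium release, before a 10 nM TRH EC20 addition for potentiator mode.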
D1 potentiator = Potentiators of Human D1 Dopamine Receptor: qHTS | D(1A) dopamine receptor (Homo sapiens), P21728 | HEK293 TREx D1 cells, calcium flux, dopamine EC20 potentiation | potentiation, % at 10 µM | 0.036% of 360,000 active | AID 504651, 2011; in the data active = potentiation above about 30%
D1 antagonist = Antagonist of Human D 1 Dopamine Receptor: qHTS. D(1A) dopamine receptor (Homo sapiens), P21728. HEK293 TREx D1 cells, calcium flux, dopamine EC80; active compounds read low. activity change, negative = inhibition, % at 10 µM. 3.2% of 360,000 active. AID 504652, 2011; in the data active = activity change below about -30%
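Antagonism measured as reduced calcium response to an EC80 dopamine addition following 180 s compound pre-read; cells were inducible HEK293 Trex D1 plated overnight at 30 C, read kinetically at 1 cycle/sec.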
Of the large screens only hits and unclear results are named; the others gave an inactive call; ! = repeats disagree. Cut-off read from the data, not from the text of the source, unless noted: active = activation above about 30%; inactive = the rest.

COc1cc2c(cc1OC)CN(C(=S)Nc1ccc(Cl)cc1)CC2	D1 antagonist -35.3
CSc1cccc(NS(=O)(=O)c2ccc3[nH]cc(C(=O)N4CCCC4)c(=O)c3c2)c1	none
Nc1nonc1C(=O)NCCNCc1ccccc1	D1 antagonist -47
CCOc1ccccc1CNC(=O)c1cnc2sc(N3CCC(C)CC3)nn2c1=O	none
CSc1ccc(/C=C/c2nc3ccccc3n2S(=O)(=O)c2ccc(Br)cc2)cc1	D1 antagonist -30
COc1ccc(CNC(=O)c2cnc3sc(N4CCOCC4)nn3c2=O)cc1	none
CCC(=O)c1cc(-c2nc3ccccc3n2C)n(C)c1	none
CCOC(=O)Cc1c(C(=O)OCC)nnc2c(-c3ccccc3)c(C)nn12	none
OCCN(CCO)CC(O)Cn1c2ccccc2c2ccccc21 (centres undefined)	none
COc1ccc(C(CNC(=O)c2ccc(C)c(S(=O)(=O)Nc3ccccc3OC)c2)N2CCCC2)cc1 (centres undefined)	D1 antagonist -38
CCC1CCC(N2CCN(c3ccc(F)cc3)CC2)CC1 (centres undefined)	D1 antagonist -46.2
COC(=O)c1cc(NC(=O)CCc2c(C)nc3cc(-c4ccccc4)nn3c2C)cc(C(=O)OC)c1	TRHR enhancer 40
Cc1nonc1NC(=O)CSc1nc2c(C)cccc2cc1C#N	D1 ag 43
Cn1c(=O)n(C)c2cc(N3CCCCC3)c(NC(=O)c3c(F)cccc3F)cc21	none
Cc1ccc(S(=O)(=O)N(CC(=O)NCCc2ccc(Cl)cc2)c2ccccc2C)cc1	none
CCCc1c(C)c2ccccc2[nH]c1=O	TRHR enhancer 40.8
CCC(=O)N1CCc2cc(S(=O)(=O)NC(C(=O)NCCc3ccc(Cl)cc3)C(C)C)ccc21 (centres undefined)	none
Cc1ccc(Cn2ccc(NC(=O)CCSc3nc(-c4ccco4)cc(C(F)(F)F)n3)n2)cc1	TRHR enhancer 39
Cc1ccccc1C(=O)Nc1nc(-c2nnn(-c3ccc(C(C)C)cc3)c2C)ns1	none
O=C1Nc2ccc(S(=O)(=O)NCCC3=CCCCC3)c3cccc1c23	D1 antagonist -37
O=C(Cn1ncc2c(Cl)cccc21)NCc1cccc(F)c1	D1 antagonist -81.4
O=C(Oc1ccc2c(c1)OCO2)C12CC3CC(CC(C3)C1)C2	none
CCCCc1c(C)nc2c(-c3ccc(OC)cc3)c(C)[nH]n2c1=O	D1 ag 41.6
CC1CCCCC1NC(=O)c1nn(C)c(=O)c2ccccc12 (centres undefined)	D1 antagonist -32
CCOC(=O)C1CCN(C(=O)C2CCN(S(=O)(=O)c3c(C)noc3/C=C/c3ccc(C)cc3)CC2)CC1	none
COc1ccc(N2CCN(CCNC(=O)Nc3cc(Cl)ccc3OC)CC2)cc1	D1 ag 44
CCOC(=O)c1cc(S(=O)(=O)N2CCN(c3ccccc3F)CC2)[nH]n1	none
O=C(Nc1ccccc1C(=O)N1CCCC1)c1ccc(Cl)cc1Cl	none
CCOC(=O)C1CCCN(c2c(NCCCN(CC)c3cccc(C)c3)c(=O)c2=O)C1 (centres undefined)	TRHR enhancer 76.2
COc1ccc(-c2csc(NC(=O)c3cccc(S(=O)(=O)N4CCN(C)CC4)c3)n2)cc1	D1 antagonist -48
Cc1ccc(N=C2SC(C(=O)O)CC(=O)N2C)cc1C (centres undefined)	TRHR enhancer 34.4
COc1cccc(CNC(=O)C2CCC(CNS(=O)(=O)c3ccc4c(c3)CCCC(=O)N4)CC2)c1 (centres undefined)	none
COc1ccc(C2C(=O)N(C3CCCCCC3)CC(=O)N2CCc2ccc(OC)c(OC)c2)cc1 (centres undefined)	none
S=C(NCc1ccco1)Nc1ccc(Cl)cc1	D1 antagonist -31.0
OCCC1CN(Cc2cccn2-c2nccs2)CCN1C1CCCCC1 (centres undefined)	none
Cc1cccc(NC(=O)CSc2ncc3c(n2)-c2ccccc2N(Cc2ccc(F)cc2)S3(=O)=O)c1C	none
COc1cccc(CNC(=O)c2ccc3c(c2)c(C)c(C)n3Cc2ccccc2)c1	D1 antagonist -33
C/C(=N\NC(=O)C(O)c1ccccc1)c1ccc(Br)s1 (centres undefined)	TRHR enhancer 38
Cc1c2cc(O)c(=O)cc-2oc2cc(O)c(O)cc12	D1 ag 34!
Cc1ccc(CNC(=O)c2cccc3c2C(=O)c2ccc(N4CCOCC4)cc2S3(=O)=O)cc1	D1 ag 49 (no result: D1 antagonist)
COc1ccccc1NC(=O)Cn1c2ccccc2c2nc3n(c(=O)c21)CCS3	D1 antagonist -44.3
COc1ccc(N2CCN(C(=O)COC(=O)c3cc(S(=O)(=O)N(C)C)ccc3N3CCCC3)CC2)cc1	D1 antagonist -48.3
O=C(CCCN1C(=O)S/C(=C/c2ccccc2)C1=S)Nc1ccc(C(=O)O)cc1	D1 antagonist -40
CCn1nc(C)cc1C(=O)N1CCCC(N2CCN(c3cccc(Cl)c3)CC2)C1 (centres undefined)	D1 antagonist -54
COc1ccc(NS(=O)(=O)c2ccc3c(c2)n(C)c(=O)c(=O)n3C)cc1Cl	none
Cc1ccc2c(=O)cc(C(=O)N(Cc3ccc(N(C)C)cc3)C3CCS(=O)(=O)C3)oc2c1 (centres undefined)	none
O=C(C[n+]1cccc2ccccc21)c1ccc(Br)cc1	none
O=S(=O)(c1ccccc1)N1CCc2ccccc2C1	none
CC(NC(=O)c1ccc(N2Cc3ccccc3Oc3ncccc32)s1)c1ccccc1 (centres undefined)	none
Cc1ccc(CCNC(=O)CCn2nc(-c3ccc(C)cc3)ccc2=O)cc1	none
COC(=O)c1cccc(NC(=O)c2nn(C)c(=O)c3ccccc23)c1	TRHR enhancer 40
Cc1ccc(C(C)C)c(OCCNCCc2ccccc2)c1	D1 ag 58
O=C(C1CCC(=O)N1Cc1ccccc1Cl)N1CCN(c2ccc(F)cc2)CC1 (centres undefined)	D1 antagonist -48.2
CCN(CC)CCn1c(=O)n(-c2ccc(Cl)cc2)c(=O)c2c3c(sc21)CN(C)CC3	none
Cc1c(C(=O)N/N=C/c2ccc(-c3ccccc3[N+](=O)[O-])o2)sc(N)c1C#N	D1 antagonist -61.8
CCc1ccc(CNC(=O)c2cnc3sc4cc(OC)ccc4n3c2=O)cc1	none
O=C(NC1CC1)c1cc(-c2ccc(Br)cc2)nc2ccccc12	none (no result: D1 potentiator)
CCOc1ccc(CCN2C(=O)C(=O)N([C@H](CCCN(C)Cc3ccccc3)CNCc3ccccc3)C[C@@H]2C(C)C)cc1	D1 ag 41
CCOc1ccccc1OCCN1CCCC1	D1 antagonist -34
Cc1cc(C)cc(Oc2ccc(S(=O)(=O)N3CCN(C)CC3)cn2)c1	none
CCc1ccccc1NC(=O)c1ccc(Cn2nc(N3CCN(c4ccccc4)CC3)ccc2=O)o1	none
COc1ccc(N2CCN(C(=O)C3(S(=O)(=O)c4ccc(C)cc4)CC3)CC2)cc1	D1 antagonist -58.4
O=c1c2cc(Br)ccc2nc(-c2ccc(Cl)cc2)n1O	D1 ag 107.2
